# Targets with a hit are over-represented here; the source holds about 7,900 in all. About 0.6% of all pairs of compound and target were hits. Values without a mark were called inactive.
# Experiments:
# Assay in all cases: log2 fold change, soluble protein after heating vs DMSO (PISA); higher = thermal stabilisation; K562 cells, 10 uM, 30 min; active = over 0.2 and 3.5 SD of the protein, either way, in both replicates (recomputed)
# [1] = compound: NC(=O)Nc1cc(-c2cccc(F)c2)sc1C(=O)N[C@H]1CCCNC1
# Outline: (§1)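 K562 cells at 2×10^6 cells/mL were treated for 30 min with 10 μM compound, and aliquots were heated for 3 min over 48°C-58°C before pooling. Extraction used PBS with 0.5% NP-40 at 4°C, and soluble protein was the supernatant after 21,000xg for 90 min, measured by TMTpro 16plex LC-MS/MS with channel sums equalised. Thermal stability values, relative to control samples and from duplicates, are log2 fold changes.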
# [2] = compound: NC(=O)c1cnc(N[C@@H]2CCCC[C@@H]2N)nc1Nc1cccc(-n2nccn2)c1
# Outline: as §1
# [3] = compound: NC1(c2ccc(-c3nc4ccn5c(=O)[nH]nc5c4cc3-c3ccccc3)cc2)CCC1
# Outline: as §1
# [4] = compound: NCC(=O)Nc1ccc(-n2nc(C(F)(F)F)cc2-c2ccc3c(ccc4ccccc43)c2)cc1
# Outline: as §1
# entinostat = compound: Nc1ccccc1NC(=O)c1ccc(CNC(=O)OCc2cccnc2)cc1 [entinostat]
# Outline: as §1
# vorinostat = compound: O=C(CCCCCCC(=O)Nc1ccccc1)NO [vorinostat]
# Outline: as §1
# citarinostat = compound: O=C(CCCCCCNC(=O)c1cnc(N(c2ccccc2)c2ccccc2Cl)nc1)NO [citarinostat]
# Outline: as §1
# silmitasertib = compound: O=C(O)c1ccc2c(c1)nc(Nc1cccc(Cl)c1)c1ccncc12 [silmitasertib]
# Outline: as §1
# [5] = compound: O=C1NC(=O)C(c2cnc3ccccn23)=C1c1cn2c3c(cc(F)cc13)CN(C(=O)N1CCCCC1)CC2
# Outline: as §1
# [6] = compound: c1cc(OCCN2CCCCC2)cc(-c2n[nH]c3ccc(-c4nnc[nH]4)cc23)c1
# Outline: as §1
# Chain of UniProt Q7L0Y3 (Q7L0Y3 whole entry, looked up): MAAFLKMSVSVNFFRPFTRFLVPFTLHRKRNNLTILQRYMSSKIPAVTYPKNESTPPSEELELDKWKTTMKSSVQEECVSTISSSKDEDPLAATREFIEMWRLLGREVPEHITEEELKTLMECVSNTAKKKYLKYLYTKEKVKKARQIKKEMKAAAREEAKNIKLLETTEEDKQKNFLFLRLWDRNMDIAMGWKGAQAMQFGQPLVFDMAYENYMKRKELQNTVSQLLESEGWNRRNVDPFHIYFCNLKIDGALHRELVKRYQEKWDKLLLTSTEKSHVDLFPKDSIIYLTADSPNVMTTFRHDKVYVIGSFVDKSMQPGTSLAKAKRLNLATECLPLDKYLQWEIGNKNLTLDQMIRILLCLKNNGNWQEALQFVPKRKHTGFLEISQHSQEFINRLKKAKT
# Chain of UniProt P43897 (P43897 whole entry, looked up): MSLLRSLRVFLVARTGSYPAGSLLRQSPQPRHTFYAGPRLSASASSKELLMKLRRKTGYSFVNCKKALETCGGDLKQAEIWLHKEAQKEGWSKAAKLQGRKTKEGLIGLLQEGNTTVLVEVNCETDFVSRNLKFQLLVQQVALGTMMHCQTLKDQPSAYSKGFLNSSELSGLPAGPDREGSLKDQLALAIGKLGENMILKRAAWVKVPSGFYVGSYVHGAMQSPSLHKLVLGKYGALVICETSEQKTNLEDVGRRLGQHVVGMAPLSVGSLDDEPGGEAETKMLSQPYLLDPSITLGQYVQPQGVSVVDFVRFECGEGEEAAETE
# Chain of UniProt Q15642 (Q15642 whole entry, looked up): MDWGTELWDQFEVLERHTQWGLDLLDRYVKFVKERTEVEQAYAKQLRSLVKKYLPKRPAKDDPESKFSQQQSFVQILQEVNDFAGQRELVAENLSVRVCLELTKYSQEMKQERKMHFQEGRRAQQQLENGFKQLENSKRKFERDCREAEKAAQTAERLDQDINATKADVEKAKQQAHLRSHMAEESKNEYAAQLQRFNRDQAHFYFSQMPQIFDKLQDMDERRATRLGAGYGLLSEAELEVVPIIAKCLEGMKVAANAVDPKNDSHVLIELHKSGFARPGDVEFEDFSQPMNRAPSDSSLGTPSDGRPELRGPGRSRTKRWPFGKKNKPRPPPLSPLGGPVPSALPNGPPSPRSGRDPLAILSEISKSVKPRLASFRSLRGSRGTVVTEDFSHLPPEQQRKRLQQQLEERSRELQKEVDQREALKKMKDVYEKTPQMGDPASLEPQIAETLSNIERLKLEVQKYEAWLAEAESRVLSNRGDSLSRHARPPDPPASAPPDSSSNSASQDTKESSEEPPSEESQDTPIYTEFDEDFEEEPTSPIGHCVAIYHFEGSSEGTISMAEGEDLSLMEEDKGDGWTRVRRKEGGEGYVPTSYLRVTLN
# Chain of UniProt Q9UPU5 (Q9UPU5 whole entry, looked up): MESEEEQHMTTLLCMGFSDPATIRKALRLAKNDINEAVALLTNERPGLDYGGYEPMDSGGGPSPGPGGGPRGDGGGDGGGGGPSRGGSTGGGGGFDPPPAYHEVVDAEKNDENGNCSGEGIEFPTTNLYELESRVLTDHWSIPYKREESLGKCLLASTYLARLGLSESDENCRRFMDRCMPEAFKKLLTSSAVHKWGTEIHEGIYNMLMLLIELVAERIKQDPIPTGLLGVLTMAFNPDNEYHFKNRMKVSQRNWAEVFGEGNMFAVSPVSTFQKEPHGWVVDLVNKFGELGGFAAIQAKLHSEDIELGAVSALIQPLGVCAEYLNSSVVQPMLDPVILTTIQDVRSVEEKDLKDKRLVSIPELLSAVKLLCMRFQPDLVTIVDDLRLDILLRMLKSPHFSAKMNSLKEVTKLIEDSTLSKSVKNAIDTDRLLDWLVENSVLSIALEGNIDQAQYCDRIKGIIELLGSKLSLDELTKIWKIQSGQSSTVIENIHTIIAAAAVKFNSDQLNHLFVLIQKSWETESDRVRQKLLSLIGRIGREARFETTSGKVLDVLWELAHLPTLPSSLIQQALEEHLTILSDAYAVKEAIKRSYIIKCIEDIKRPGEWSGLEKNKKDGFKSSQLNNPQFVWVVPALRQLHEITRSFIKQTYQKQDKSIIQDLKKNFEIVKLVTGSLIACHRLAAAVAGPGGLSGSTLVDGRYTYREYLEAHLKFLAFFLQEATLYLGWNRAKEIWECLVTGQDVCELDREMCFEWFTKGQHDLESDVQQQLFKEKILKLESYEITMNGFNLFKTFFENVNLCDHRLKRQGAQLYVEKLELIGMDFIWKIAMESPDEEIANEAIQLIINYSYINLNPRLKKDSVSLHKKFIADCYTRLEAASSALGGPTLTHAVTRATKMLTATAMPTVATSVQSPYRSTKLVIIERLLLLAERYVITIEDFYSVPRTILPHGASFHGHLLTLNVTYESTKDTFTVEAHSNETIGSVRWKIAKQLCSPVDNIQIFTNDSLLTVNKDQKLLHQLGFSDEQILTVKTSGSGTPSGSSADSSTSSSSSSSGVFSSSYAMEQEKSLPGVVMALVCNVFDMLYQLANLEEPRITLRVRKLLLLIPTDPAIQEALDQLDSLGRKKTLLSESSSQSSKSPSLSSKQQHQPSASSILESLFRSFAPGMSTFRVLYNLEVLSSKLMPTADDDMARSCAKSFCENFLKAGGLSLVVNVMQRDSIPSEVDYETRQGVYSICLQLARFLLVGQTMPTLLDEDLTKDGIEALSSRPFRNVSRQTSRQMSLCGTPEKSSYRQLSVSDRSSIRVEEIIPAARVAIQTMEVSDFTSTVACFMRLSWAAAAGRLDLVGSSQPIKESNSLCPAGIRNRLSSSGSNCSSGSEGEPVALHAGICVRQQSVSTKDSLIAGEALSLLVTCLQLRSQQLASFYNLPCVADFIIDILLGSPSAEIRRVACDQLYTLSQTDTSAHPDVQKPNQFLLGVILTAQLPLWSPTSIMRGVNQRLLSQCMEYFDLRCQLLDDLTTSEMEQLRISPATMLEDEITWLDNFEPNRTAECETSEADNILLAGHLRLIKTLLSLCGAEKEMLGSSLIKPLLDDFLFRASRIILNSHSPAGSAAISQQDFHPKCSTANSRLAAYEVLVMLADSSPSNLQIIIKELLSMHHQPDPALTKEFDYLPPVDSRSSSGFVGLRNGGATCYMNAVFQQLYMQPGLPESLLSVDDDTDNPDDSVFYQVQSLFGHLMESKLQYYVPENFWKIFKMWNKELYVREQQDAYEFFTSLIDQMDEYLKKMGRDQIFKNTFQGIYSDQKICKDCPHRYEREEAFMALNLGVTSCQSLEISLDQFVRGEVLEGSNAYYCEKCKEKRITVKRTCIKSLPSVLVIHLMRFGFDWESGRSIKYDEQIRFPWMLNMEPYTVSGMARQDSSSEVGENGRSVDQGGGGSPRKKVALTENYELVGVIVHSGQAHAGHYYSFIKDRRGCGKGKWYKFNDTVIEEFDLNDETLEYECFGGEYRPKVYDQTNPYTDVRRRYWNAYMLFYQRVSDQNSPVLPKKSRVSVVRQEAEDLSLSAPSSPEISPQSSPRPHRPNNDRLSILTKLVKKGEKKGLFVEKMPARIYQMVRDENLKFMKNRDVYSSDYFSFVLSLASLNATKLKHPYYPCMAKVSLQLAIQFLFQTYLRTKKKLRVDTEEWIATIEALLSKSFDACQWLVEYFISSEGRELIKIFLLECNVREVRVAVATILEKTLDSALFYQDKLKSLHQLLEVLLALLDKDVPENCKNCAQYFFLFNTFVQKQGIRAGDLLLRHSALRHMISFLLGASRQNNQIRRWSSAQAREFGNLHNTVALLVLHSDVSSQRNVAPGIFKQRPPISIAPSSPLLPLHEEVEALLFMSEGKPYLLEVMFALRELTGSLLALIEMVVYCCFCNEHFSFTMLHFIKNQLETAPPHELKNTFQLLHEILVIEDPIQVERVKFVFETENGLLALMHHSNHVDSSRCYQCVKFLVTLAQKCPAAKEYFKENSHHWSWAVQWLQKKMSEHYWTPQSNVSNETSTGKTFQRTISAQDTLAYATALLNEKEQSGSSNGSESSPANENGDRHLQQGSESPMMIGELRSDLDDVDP
# Chain of UniProt Q9Y5K5 (Q9Y5K5 whole entry, looked up): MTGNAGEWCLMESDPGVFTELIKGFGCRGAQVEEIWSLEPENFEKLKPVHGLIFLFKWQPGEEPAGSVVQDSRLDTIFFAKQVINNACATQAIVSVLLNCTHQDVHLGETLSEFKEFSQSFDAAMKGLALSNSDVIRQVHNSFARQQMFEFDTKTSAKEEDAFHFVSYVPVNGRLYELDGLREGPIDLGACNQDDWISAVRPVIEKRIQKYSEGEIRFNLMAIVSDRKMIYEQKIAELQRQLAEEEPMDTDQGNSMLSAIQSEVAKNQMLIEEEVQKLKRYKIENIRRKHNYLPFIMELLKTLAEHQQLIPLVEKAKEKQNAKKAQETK
# Chain of UniProt O60784 (O60784 whole entry, looked up): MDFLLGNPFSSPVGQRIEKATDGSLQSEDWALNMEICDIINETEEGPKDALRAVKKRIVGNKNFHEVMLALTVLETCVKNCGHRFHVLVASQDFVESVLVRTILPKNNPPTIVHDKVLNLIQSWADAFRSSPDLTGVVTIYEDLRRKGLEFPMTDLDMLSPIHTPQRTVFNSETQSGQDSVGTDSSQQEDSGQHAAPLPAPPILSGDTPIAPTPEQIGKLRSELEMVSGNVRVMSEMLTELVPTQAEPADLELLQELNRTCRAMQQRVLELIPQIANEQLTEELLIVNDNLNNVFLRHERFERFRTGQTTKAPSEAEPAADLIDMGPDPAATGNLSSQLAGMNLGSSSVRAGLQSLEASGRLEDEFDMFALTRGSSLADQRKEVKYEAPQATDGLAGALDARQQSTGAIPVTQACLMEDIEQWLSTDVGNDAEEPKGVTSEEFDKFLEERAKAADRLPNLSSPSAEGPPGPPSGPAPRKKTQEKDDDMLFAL
# Chain of UniProt Q15388 (Q15388 whole entry, looked up): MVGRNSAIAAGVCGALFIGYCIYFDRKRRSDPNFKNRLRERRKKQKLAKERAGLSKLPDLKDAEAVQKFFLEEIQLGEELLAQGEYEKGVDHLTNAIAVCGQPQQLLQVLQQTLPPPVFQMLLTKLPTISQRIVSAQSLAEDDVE
# Chain of UniProt P61960 (P61960 whole entry, looked up): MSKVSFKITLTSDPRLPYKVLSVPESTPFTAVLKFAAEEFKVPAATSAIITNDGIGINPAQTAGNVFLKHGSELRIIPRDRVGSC
Target,log2 fold change [1],log2 fold change [2],log2 fold change [3],log2 fold change [4],log2 fold change (entinostat),log2 fold change (vorinostat),log2 fold change (citarinostat),log2 fold change (silmitasertib),log2 fold change [5],log2 fold change [6]
TRAPPC8 (UniProt Q9Y2L5),-0.039,-0.082,-0.168,-0.028,0.042,0.053,0.051,0.07,-0.016,-0.205
UBE2Q1 (UniProt Q7Z7E8),-0.01,-0.059,-0.084,-0.012,0.03,0.084,0.029,0.074,-0.035,-0.035
TSEN2 (UniProt Q8NCE0),0.212,-0.008,-0.126,-0.024,0.052,-0.003,0.005,0.197,-0.015,0.008
VPS8 (UniProt Q8N3P4),-0.035,-0.125,-0.15,-0.088,0.077,0.158,-0.004,0.078,-0.006,-0.012
UBE4B isoform 4 (UniProt O95155),0.005,-0.055,-0.113,-0.056,0.019,0.023,0.02,0.042,-0.082,-0.014
UCHL5 (UniProt Q9Y5K5),-0.003,-0.029,-0.124,-0.045,0.048,0.063,0.08,0.04,-0.084,-0.026
TOMM20 (UniProt Q15388),0.008,-0.034,-0.023,-0.131,0.01,0.031,-0.088,-0.006,-0.088,-0.01
TRIP10 (UniProt Q15642),-0.003,-0.055,-0.129,-0.011,0.019,-0.063,0,0.046,-0.207,-0.014
TMEM173 (UniProt Q86WV6),0.002,-0.041,-0.078,-0.06,0.032,-0.09,-0.028,-0.041,0.035,0.006
TRMT10A (UniProt Q8TBZ6),0.015,-0.005,-0.075,-0.109,-0.039,-0.003,-0.013,-0.023,0.007,-0.02
"WASHC2C, A0A096LPC5",-0.084,-0.208,-0.06,-0.058,-0.015,-0.209,-0.113,0.361,0.001,-0.151
UBAP2L isoform 1 (UniProt Q14157),0.071,0.076,-0.064,0.039,-0.043,0.041,-0.022,-0.031,-0.012,0.03
VPS51 (UniProt Q9UID3),-0.02,-0.119,-0.082,-0.048,0.07,-0.035,-0.002,0.068,0.022,0.1
TMEM208 (UniProt Q9BTX3),0.038,-0.133,-0.28,-0.181,-0.01,0.187,0.036,0.048,0.02,-0.09
XPNPEP1 isoform 3 (UniProt Q9NQW7),-0.04,-0.052,-0.126,-0.07,0.015,0.399 (active),0.062,-0.037,-0.02,0.025
VRK1 (UniProt Q99986),-0.056,0.025,-0.11,-0.144,0.059,0.046,0.023,-0.028,-0.138,0.063
UGDH (UniProt O60701),-0.062,-0.124,-0.033,-0.095,0.064,-0.027,0.145,-0.102,-0.31 (active),0
WASHC3 (UniProt Q9Y3C0),-0.037,0.1,-0.271 (active),-0.029,-0.011,-0.053,0.016,0.075,-0.054,-0.005
TOMM5 isoform 2 (UniProt Q8N4H5),-0.053,0.002,-0.083,0.084,0.067,-0.117,0.039,-0.043,-0.158,0.099
WDR43 (UniProt Q15061),0.023,0.03,0.068,-0.023,-0.029,-0.078,0.007,0.051,-0.007,-0.027

Target,log2 fold change [1],log2 fold change [2],log2 fold change [3],log2 fold change [4],log2 fold change (entinostat),log2 fold change (vorinostat),log2 fold change (citarinostat),log2 fold change (silmitasertib),log2 fold change [5],log2 fold change [6]
TUBA4A (UniProt P68366),0.004,-0.02,-0.063,0.028,-0.024,0.062,0.031,-0.065,-0.059,0.009
USP9X (UniProt Q93008),0,-0.062,-0.174,-0.041,0.037,0.06,0.032,0.017,-0.015,-0.056
TMEM189-UBE2V1 (UniProt I3L0A0),0.06,-0.018,-0.063,-0.018,-0.097,0.005,0.046,-0.058,0.009,-0.016
TXNL1 (UniProt O43396),-0.048,-0.013,-0.084,-0.015,0.028,0.018,0.087,0.074,-0.004,-0.03
TMTC3 (UniProt Q6ZXV5),-0.028,-0.113,-0.135,-0.097,-0.046,0.025,0.005,0.025,-0.037,-0.089
VWA8 (UniProt A3KMH1),-0.017,-0.024,-0.135,-0.016,0.008,0.096,0.048,-0.046,-0.071,-0.039
UTP4 (UniProt Q969X6),0.049,0.033,0.075,0.05,-0.037,-0.051,-0.002,0.064,0.06,-0.03
"VARS2, A0A0G2JL52",0.013,-0.01,-0.087,-0.062,0.028,0.106,0.006,-0.005,-0.048,-0.017
VPS35L (UniProt Q7Z3J2),-0.038,0.004,-0.137,-0.012,0.006,-0.039,0.08,0.111,-0.006,-0.062
VPS13B (UniProt Q7Z7G8),-0.064,-0.033,-0.069,-0.039,-0.033,0.041,0.018,0.038,-0.043,-0.03
UXT isoform 2 (UniProt Q9UBK9),-0.041,-0.067,-0.108,-0.011,0.004,0.047,0.129,-0.033,-0.051,0.007
TMEM87B (UniProt Q96K49),-0.098,-0.062,-0.266,-0.1,0.135,0.057,0.021,0.096,-0.032,-0.117
WDCP (UniProt Q9H6R7),0.062,0.049,-0.011,-0.025,0.019,0.037,0.118,0.172,-0.033,-0.035
WAPL isoform 3 (UniProt Q7Z5K2),-0.009,-0.033,-0.423 (active),-0.066,0.01,0.082,0.198,0.067,-0.148,0.078
VPS39 (UniProt Q96JC1),0.026,-0.119,-0.195,-0.039,0.05,0.101,0.01,-0.004,0.055,-0.042
TSFM (UniProt P43897),-0.068,0.03,-0.05,-0.076,0.162,0.016,0.181,0.11,-0.043,0
UBAP2L isoform 5 (UniProt Q14157),0.017,-0.004,-0.013,0.001,-0.016,-0.016,0.013,-0.007,-0.029,0.023
UFM1 isoform 2 (UniProt P61960),-0.031,-0.114,-0.087,-0.057,-0.012,-0.057,-0.044,-0.025,-0.007,-0.218
VPS33A (UniProt Q96AX1),0.012,-0.121,-0.191,-0.084,0.05,0.051,0.063,0.019,0.029,-0.059
TOP2A isoform 4 (UniProt P11388),0.159,0.058,0.307,0.19,-0.042,0.034,-0.112,0.255,0.296,-0.205

Target,log2 fold change [1],log2 fold change [2],log2 fold change [3],log2 fold change [4],log2 fold change (entinostat),log2 fold change (vorinostat),log2 fold change (citarinostat),log2 fold change (silmitasertib),log2 fold change [5],log2 fold change [6]
TRIM4 (UniProt Q9C037),-0.04,0.007,0.082,-0.294,0.03,-0.03,-0.006,0.042,-0.051,-0.049
UBA52 (UniProt P62987),0.067,0.158,0.366,0.178,0,0.029,-0.112,0.158,0.246,-0.216
TMEM184C (UniProt Q9NVA4),-0.185,0.069,-0.401 (active),-0.07,-0.218,0.08,-0.065,-0.004,-0.055,0.022
TXNRD1 (UniProt Q16881),-0.082,-0.052,-0.077,-0.007,-0.027,-0.005,0.017,-0.036,-0.122,0.006
TRMT10C (UniProt Q7L0Y3),-0.055,-0.027,-0.137,-0.018,0.022,0,-0.018,-0.026,-0.075,0.035
TOE1 (UniProt Q96GM8),0.09,-0.011,0.104,-0.01,-0.038,-0.047,0.011,0.026,0.122,-0.18
WBP4 (UniProt O75554),0.28 (active),0.079,0.006,0.111,0.058,0.098,0.055,-0.026,0,-0.007
TOM1L1 (UniProt O75674),-0.086,0.102,0.008,0.018,-0.034,0.092,-0.074,0.021,0.008,-0.041
WDR18 (UniProt Q9BV38),0.013,-0.021,-0.043,0.054,0.019,0.025,0.018,0.013,-0.03,0.017
WDHD1 (UniProt O75717),-0.037,-0.054,-0.156,-0.106,0.09,0.119,0.176,0.025,-0.107,-0.001
VPS16 (UniProt Q9H269),0.041,-0.156,-0.211,0.007,0.084,0.16,0.189,0.009,0.122,0
USP25 isoform 3 (UniProt Q9UHP3),-0.038,-0.027,-0.071,-0.067,0.001,-0.019,-0.021,0.051,-0.03,0.011
USO1 isoform 2 (UniProt O60763),-0.009,0,-0.101,-0.024,0.032,0.018,0.032,0.059,-0.035,-0.013
TMEM70 (UniProt Q9BUB7),-0.058,-0.125,-0.162,-0.137,0.005,0.031,0.047,0.019,-0.045,-0.003
TOM1 isoform 2 (UniProt O60784),-0.002,-0.104,-0.066,-0.082,-0.045,-0.119,0.056,-0.019,-0.026,-0.081
USP24 (UniProt Q9UPU5),0.18,0.079,-0.053,0.07,-0.095,-0.012,0.012,0.188,-0.2,0.11
XPOT (UniProt O43592),-0.04,-0.103,-0.241,-0.061,0.063,0.031,0.069,0.134,0.057,-0.047
TMEM63B (UniProt Q5T3F8),0.069,0.059,-0.153,0.052,0.07,-0.008,-0.024,0.001,-0.037,-0.021
UHRF1BP1 (UniProt Q6BDS2),-0.019,0.074,0.019,0.029,-0.058,0.004,-0.012,-0.043,-0.032,0.007

# Reference: the supplement of paper PMC10849652
